{
  "source": "PubChem BioAssay (Tox21)",
  "test": "G protein-coupled receptor (GPCR) small molecule agonists, calcium flux assay: HEK293 wild type cell line counter screen (AID 1920065)",
  "procedure,_shortened": "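In this agonist-mode screen, ATP is the positive control and DMSO the vehicle. Cells grow 18 h before a 1 h dye incubation at 37 C; signal is taken at Ex/Em 480/540 over 3 min.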",
  "note": "“And” between values parts separate entries of the source, which are not always exact repeats. Equal entries are not always repeated. The source made the active and inactive calls. Entries that show only a call come without a potency. Calls follow the shape of the full dose curve. Potency is read from the fitted curve at half-maximal effect.",
  "data": [
    {"smiles": "CC(C)(Oc1ccc(CCNC(=O)c2ccc(Cl)cc2)cc1)C(=O)O", "values": [
      {"measurement": "Potency", "value": "inactive"}
    ]},
    {"smiles": "CC1COc2ccccc2N1C(=O)C(Cl)Cl", "note": "(centres undefined)", "values": [
      {"measurement": "Potency", "value": "inactive"}
    ]},
    {"smiles": "Cc1ccc(C(C)C)cc1O", "values": [
      {"measurement": "Potency", "value": "inactive"}
    ]},
    {"smiles": "CC(COCC(C)OC(=O)c1ccccc1)OC(=O)c1ccccc1", "note": "(centres undefined)", "values": [
      {"measurement": "Potency", "value": "inactive"}
    ]},
    {"smiles": "Cc1cccc(Nc2ccccc2C(=O)O)c1C", "values": [
      {"measurement": "Potency", "value": "inactive"}
    ]},
    {"smiles": "CN(C)c1cccc(O)c1", "values": [
      {"measurement": "Potency", "value": "inactive"}
    ]},
    {"smiles": "O=C1CC2(CCCC2)CC(=O)N1CCCCN1CCN(c2ncccn2)CC1", "values": [
      {"measurement": "Potency", "value": "inactive"}
    ]},
    {"smiles": "O=Cc1ccccc1C=O", "values": [
      {"measurement": "Potency", "value": "inactive"}
    ]},
    {"smiles": "C=C[C@H]1CN2CC[C@H]1C[C@H]2[C@H](O)c1ccnc2ccc(OC)cc12", "values": [
      {"measurement": "Potency", "value": "inactive"}
    ]},
    {"smiles": "C[C@@H]1CC(=O)NN=C1c1ccc(NN=C(C#N)C#N)cc1", "values": [
      {"measurement": "Potency", "value": "inactive"}
    ]},
    {"smiles": "C=C1C[C@]23C[C@@]1(O)CC[C@H]2[C@@]12C=C[C@H](O)[C@@](C)(C(=O)O1)[C@H]2[C@@H]3C(=O)O", "values": [
      {"measurement": "Potency", "value": "inactive"}
    ]},
    {"smiles": "COS(C)(=O)=O", "values": [
      {"measurement": "Potency", "value": "inactive"}
    ]},
    {"smiles": "OCC(CO)(CO)CO", "values": [
      {"measurement": "Potency", "value": "inactive"}
    ]},
    {"smiles": "CC1(C)O[C@@H]2C[C@H]3[C@@H]4C[C@H](F)C5=CC(=O)C=C[C@]5(C)[C@@]4(F)[C@@H](O)C[C@]3(C)[C@]2(C(=O)CO)O1", "values": [
      {"measurement": "Potency", "value": "inactive"}
    ]},
    {"smiles": "N[C@@H](Cc1c[nH]c2ccc(O)cc12)C(=O)O", "values": [
      {"measurement": "Potency", "value": "inactive"}
    ]},
    {"smiles": "CCCCCCCCCCCCCC[P+](CCCC)(CCCC)CCCC", "values": [
      {"measurement": "Potency", "value": "inactive"}
    ]},
    {"smiles": "C=CC(C)(O)CCC=C(C)C", "note": "(centres undefined)", "values": [
      {"measurement": "Potency", "value": "inactive"}
    ]},
    {"smiles": "C=C[C@H]1CN2CC[C@H]1C[C@@H]2[C@@H](O)c1ccnc2ccc(OC)cc12", "values": [
      {"measurement": "Potency", "value": "inactive"}
    ]},
    {"smiles": "CC(=O)[C@H]1CC[C@H]2[C@@H]3CCC4=CC(=O)CC[C@]4(C)[C@H]3CC[C@]12C", "values": [
      {"measurement": "Potency", "value": "inactive"}
    ]},
    {"smiles": "CC/C=C\\C/C=C\\C/C=C\\CCCCCCCC(=O)O", "values": [
      {"measurement": "Potency", "value": "inactive"}
    ]},
    {"smiles": "OC[C@H]1O[C@@H]2O[C@H]3[C@H](O)[C@@H](O)[C@@H](O[C@H]4[C@H](O)[C@@H](O)[C@@H](O[C@H]5[C@H](O)[C@@H](O)[C@@H](O[C@H]6[C@H](O)[C@@H](O)[C@@H](O[C@H]7[C@H](O)[C@@H](O)[C@@H](O[C@H]1[C@H](O)[C@H]2O)O[C@@H]7CO)O[C@@H]6CO)O[C@@H]5CO)O[C@@H]4CO)O[C@@H]3CO", "values": [
      {"measurement": "Potency", "value": "inactive"}
    ]},
    {"smiles": "CCCCC(CC)COP(=O)(O)OCC(CC)CCCC", "note": "(centres undefined)", "values": [
      {"measurement": "Potency", "value": "inactive"}
    ]},
    {"smiles": "O=S(=O)(O)c1ccc(N=Nc2c(O)ccc3cc(S(=O)(=O)O)ccc23)cc1", "values": [
      {"measurement": "Potency", "value": "inactive"}
    ]},
    {"smiles": "O=C(c1ccccc1)c1ccccc1O", "values": [
      {"measurement": "Potency", "value": "inactive"}
    ]},
    {"smiles": "CC(=O)CC(=O)Nc1ccccc1", "values": [
      {"measurement": "Potency", "value": "inactive"}
    ]},
    {"smiles": "C#C[C@]1(O)CC[C@H]2[C@@H]3CCC4=CC(=O)CC[C@@H]4[C@H]3CC[C@@]21C", "values": [
      {"measurement": "Potency", "value": "inactive"}
    ]},
    {"smiles": "Cc1cc(OCCOCC[N+](C)(C)Cc2ccccc2)ccc1C(C)(C)CC(C)(C)C", "values": [
      {"measurement": "Potency", "value": "inactive"}
    ]},
    {"smiles": "CCCCCCCCCCCCOCCO", "values": [
      {"measurement": "Potency", "value": "inactive"}
    ]},
    {"smiles": "CCCCCCCCCCCCOCC1CO1", "note": "(centres undefined)", "values": [
      {"measurement": "Potency", "value": "inactive"}
    ]},
    {"smiles": "O=C(O)/C=C/C(=O)O", "values": [
      {"measurement": "Potency", "value": "inactive"}
    ]},
    {"smiles": "O=C(Oc1ccccc1)c1ccccc1", "values": [
      {"measurement": "Potency", "value": "inactive"}
    ]},
    {"smiles": "CCOC(=O)N1CCC(=C2c3ccc(Cl)cc3CCc3cccnc32)CC1", "values": [
      {"measurement": "Potency", "value": "inactive"}
    ]},
    {"smiles": "C[N+](C)(C)CCO", "values": [
      {"measurement": "Potency", "value": "inactive"}
    ]},
    {"smiles": "COc1c(Cl)ccc(Cl)c1C(=O)O", "values": [
      {"measurement": "Potency", "value": "inactive"}
    ]},
    {"smiles": "Oc1ccc2cc(SSc3ccc4cc(O)ccc4c3)ccc2c1", "values": [
      {"measurement": "Potency", "value": "inactive"}
    ]},
    {"smiles": "CN=C(NC#N)NCCSCc1nc[nH]c1C", "values": [
      {"measurement": "Potency", "value": "inactive"}
    ]},
    {"smiles": "O=C1c2cccc(O)c2C(=O)c2c(O)cccc21", "values": [
      {"measurement": "Potency", "value": "inactive"}
    ]},
    {"smiles": "Clc1ccc2c(c1)C(N1CCNCC1)=Nc1ccccc1O2", "values": [
      {"measurement": "Potency", "value": "inactive"}
    ]},
    {"smiles": "COC(=O)C1=C(C)NC(C)=C(C(=O)OCCN(C)Cc2ccccc2)C1c1cccc([N+](=O)[O-])c1", "note": "(centres undefined)", "values": [
      {"measurement": "Potency", "value": "inactive"}
    ]},
    {"smiles": "Nc1c(S(=O)(=O)O)cc(Br)c2c1C(=O)c1ccccc1C2=O", "values": [
      {"measurement": "Potency", "value": "inactive"}
    ]},
    {"smiles": "Nc1nc(N)nc(-c2ccccc2)n1", "values": [
      {"measurement": "Potency", "value": "inactive"}
    ]},
    {"smiles": "O=S1(=O)OC(c2ccc(O)cc2)(c2ccc(O)cc2)c2ccccc21", "values": [
      {"measurement": "Potency", "value": "inactive"}
    ]},
    {"smiles": "CN(Cc1cnc2nc(N)nc(N)c2n1)c1ccc(C(=O)N[C@@H](CCC(=O)O)C(=O)O)cc1", "values": [
      {"measurement": "Potency", "value": "inactive"}
    ]},
    {"smiles": "COc1ccc(OC)c(C(O)CNC(=O)CN)c1", "note": "(centres undefined)", "values": [
      {"measurement": "Potency", "value": "inactive"}
    ]},
    {"smiles": "CCCCC(CC)COCC1CO1", "note": "(centres undefined)", "values": [
      {"measurement": "Potency", "value": "inactive"}
    ]},
    {"smiles": "O=C1OC2(c3ccccc31)c1cc(Br)c(O)c(Br)c1Oc1c2cc(Br)c(O)c1Br", "values": [
      {"measurement": "Potency", "value": "35.2 µM (active) and 35.7 µM (active) and 16.9 µM (active)"}
    ]},
    {"smiles": "COc1ccc(Cl)cc1C", "values": [
      {"measurement": "Potency", "value": "inactive"}
    ]},
    {"smiles": "CN(C)c1ccc(C(=C2C=CC(=[N+](C)C)C=C2)c2ccc(N(C)C)cc2)cc1", "values": [
      {"measurement": "Potency", "value": "inactive"}
    ]},
    {"smiles": "C=C(C)[C@@H]1CCC2=CC(=O)C[C@@H](C)[C@]2(C)C1", "values": [
      {"measurement": "Potency", "value": "inactive"}
    ]}
  ]
}
